Measurements published in PubChem BioAssay (EPA / NIEHS).
Results filed as inconclusive are left out. Active and inactive are the calls of the source. How the source made its calls, unless noted: active means hit-call score of the fitted dose curve at least 0.9, where 1 is the maximum; inactive means score below 0.9.

Assays:
[1] = target: human CYP19A1, CYP19A1 (gene 1588) (UniProt P11511); assay: NVS_ADME_hCYP19A1: NovaScreen (NVS) CYP450-related Enzyme Activity (ADME) Assay for human CYP19A1 (AID 2283098; active means hit-call score of the fitted dose curve at least 0.9, where 1 is the maximum;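 further: potency for inhibitors seen as loss of fluorescent enzyme signal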)
Summary of the method: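 Biochem, cell-free; recombinant enzyme + specific substrate; fluorescence intensity at 0.5 h post-dose; 10 uM duplicate primary, conc. series for actives; acetonitrile = negative control/baseline; positive and negative controls on every plate.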

[2] = read-out: Interleukin-1 alpha (IL1a), IL1A (gene 3552); assay: BSK_LPS_IL1a: BioMAP Diversity Plus: LPS Assay for Interleukin-1 alpha (IL1a) Biomarker Activity (AID 2283080); conditions: primary human HUVEC with PBMC; actives raise or lower the signal
Summary of the method: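 Human umbilical vein endothelial cells co-cultured with peripheral blood mononuclear cells were LPS-stimulated and exposed to test chemicals for 24 h. IL-1 alpha was quantified by ELISA, with bidirectional curve fitting against DMSO as the negative control and baseline.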

[3] = read-out: Monocyte Chemoattractant Protein-1 (MCP1), CCL2 (gene 6347); assay: BSK_LPS_MCP1: BioMAP Diversity Plus: LPS Assay for Monocyte Chemoattractant Protein-1 (MCP1) Biomarker Activity (AID 2283081); conditions: primary human HUVEC with PBMC; actives raise or lower the signal;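 on AC50: secreted MCP-1 protein quantified by ELISA in culture supernatant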
Summary of the method: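 HUVEC plus PBMC co-culture (human primary cells, LPS system) exposed to test chemical for 24 h; MCP-1 measured by ELISA. Bidirectional curve fitting against DMSO baseline; parallel SRB total-protein staining flags overt cytotoxicity.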

[4] = BSK_LPS_PGE2: BioMAP Diversity Plus: LPS Assay for Prostaglandin E2 (PGE2) Biomarker Activity (AID 2283082); conditions: primary human HUVEC with PBMC; actives raise or lower the signal
Summary of the method: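 Endpoint derived from bidirectional curve fitting versus DMSO of ELISA-measured PGE2 in LPS-stimulated human primary vascular co-culture (HUVEC with PBMC) harvested at 24 h.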

[5] = read-out: Macrophage colony-stimulating factor (MCSF), CSF1 (gene 1435); assay: BSK_LPS_MCSF: BioMAP Diversity Plus: LPS Assay for Macrophage colony-stimulating factor (MCSF) Biomarker Activity (AID 2283083); conditions: primary human HUVEC with PBMC; actives raise or lower the signal
Summary of the method: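 Human umbilical vein endothelial cells co-cultured with peripheral blood mononuclear cells were exposed to compound for 24 h. M-CSF levels were measured by ELISA, and bidirectional curve fitting used DMSO as the negative control and baseline.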

[6] = read-out: Tissue Factor, F3 (gene 2152); assay: BSK_LPS_TissueFactor: BioMAP Diversity Plus: LPS Assay for Tissue Factor Biomarker Activity (AID 2283084); conditions: primary human HUVEC with PBMC; actives raise or lower the signal
Summary of the method: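 Human umbilical vein endothelial cells co-cultured with peripheral blood mononuclear cells were dosed and stimulated with LPS. Cell-surface CD142 was quantified by ELISA at 24 h. Activity was fitted bidirectionally against DMSO baseline.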

[7] = read-out: Tumor necrosis factor (Homo sapiens) (UniProt P01375); assay: BSK_LPS_TNFa: BioMAP Diversity Plus: LPS Assay for Tumour Necrosis Factor alpha (TNFa) Biomarker Activity (AID 2283085); conditions: primary human HUVEC with PBMC; actives raise or lower the signal
Summary of the method: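 Primary human vascular co-culture of HUVEC and PBMC; TNFa ELISA 24 h after treatment, analysed as increase or decrease relative to DMSO control.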

[8] = read-out: Vascular cell adhesion molecule 1 (VCAM1), VCAM1 (gene 7412); assay: BSK_LPS_VCAM1: BioMAP Diversity Plus: LPS Assay for Vascular cell adhesion molecule 1 (VCAM1) Biomarker Activity (AID 2283086); conditions: primary human HUVEC with PBMC; actives raise or lower the signal
Summary of the method: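 Primary human vascular co-culture (umbilical vein endothelium plus PBMC) stimulated with LPS received chemical; 24 h later VCAM-1 was read by ELISA. Overt cytotoxicity was assessed by sulforhodamine B staining of parallel cultures at the same time point.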

CD38, CD38 (gene 952) = assay: BSK_SAg_CD38: BioMAP Diversity Plus: SAg Assay for CD38 Biomarker Activity (AID 2283087); conditions: primary human HUVEC with PBMC; actives raise or lower the signal
Summary of the method: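 Fluorescence ELISA of cell-surface CD38 served as the read-out, with either increase or decrease fitted against DMSO controls. Cells were a human umbilical vein endothelium plus PBMC co-culture under SEB/TSST-1 stimulation, measured 24 h after dosing.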

CD69, CD69 (gene 969) = assay: BSK_SAg_CD69: BioMAP Diversity Plus: SAg Assay for CD69 Biomarker Activity (AID 2283089); conditions: primary human HUVEC with PBMC; actives raise or lower the signal;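 on AC50: cell surface CD69 protein quantified by ELISA with fluorescence detection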
Summary of the method: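 Primary human vascular co-culture (umbilical vein endothelium with peripheral blood mononuclear cells) exposed to test chemical for 24 h. CD69 levels quantified by fluorescence ELISA; DMSO served as negative control for bidirectional fitting.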

[9] = read-out: Monocyte Chemoattractant Protein-1 (MCP1), CCL2 (gene 6347); assay: BSK_SAg_MCP1: BioMAP Diversity Plus: SAg Assay for Monocyte Chemoattractant Protein-1 (MCP1) Biomarker Activity (AID 2283090); conditions: primary human HUVEC with PBMC; actives raise or lower the signal
Summary of the method: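 MCP-1 levels in the endothelial–PBMC SAg co-culture were quantified by ELISA at 24 h post-dosing; both increases and decreases versus DMSO scored. Cytotoxicity monitored by SRB total protein in parallel cultures.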

[10] = read-out: E-selectin (Homo sapiens) (UniProt P16581); assay: BSK_SAg_Eselectin: BioMAP Diversity Plus: SAg Assay for Eselectin Biomarker Activity (AID 2283091); conditions: primary human HUVEC with PBMC; actives raise or lower the signal
Summary of the method: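 HUVEC co-cultured with PBMC, compound dosed then read at 24 h; E-selectin measured by ELISA. Activity fitted bidirectionally against DMSO as negative control and baseline.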

[11] = read-out: Monokine induced gamma interferon (MIG), CXCL9 (gene 4283); assay: BSK_SAg_MIG: BioMAP Diversity Plus: SAg Assay for Monokine induced gamma interferon (MIG) Biomarker Activity (AID 2283092); conditions: primary human HUVEC with PBMC; actives raise or lower the signal
Summary of the method: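 Endothelial cells and PBMC were co-cultured, exposed to test chemicals, and sampled 24 h later. MIG was measured by ELISA, and responses were fitted in both directions relative to DMSO.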

[12] = BSK_SAg_PBMCCytotoxicity: PBMC Cytotoxicity Assessment in the BioMAP Diversity Plus: SAg Assay (AID 2283093); conditions: primary human HUVEC with PBMC;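 further: PBMC viability measured as Alamar Blue reduction fluorescence at 546/580 nm; fitted both ways against DMSO so a hit may be loss or gain of signal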;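 on AC50: PBMC superantigen activated with SEB plus TSST-1 one hour after compound addition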
Summary of the method: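 Compound added to 75,000 PBMC/well for 1 h; SEB and TSST-1 then added at 20 ng/mL final each; 90 h incubation; Alamar Blue 6 h; read 546/580 nm ex/em. Activity fitted bidirectionally relative to DMSO baseline.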

[13] = read-out: Interleukin-8 (IL8), CXCL8 (gene 3576); assay: BSK_SAg_IL8: BioMAP Diversity Plus: SAg Assay for Interleukin-8 (IL8) Biomarker Activity (AID 2283094); conditions: primary human HUVEC with PBMC; actives raise or lower the signal
Summary of the method: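 In this co-culture of human umbilical vein endothelium with peripheral blood mononuclear cells, IL-8 is assayed by ELISA at 24 h. DMSO serves as baseline for bidirectional curve fitting.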

[14] = BSK_SAg_Proliferation: Cell Proliferation Assessment in the BioMAP Diversity Plus: SAg Assay (AID 2283095); conditions: primary human HUVEC with PBMC;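 further: relative cell number as total protein by SRB absorbance in sub-confluent culture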
Summary of the method: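 Readout is SRB-stained protein (560 nm) in a primary human HUVEC and PBMC co-culture; sub-confluent cultures are read at 96 h. Activity is fitted bidirectionally using DMSO as baseline.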

[15] = BSK_SAg_SRB: Viability Assessment in the BioMAP Diversity Plus: SAg Assay (AID 2283096); conditions: primary human HUVEC with PBMC;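 further: cells read one day after compound addition; hits may be either gain or loss of signal compared with DMSO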
Summary of the method: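 Total protein by sulforhodamine B staining, 24 h after dosing, in HUVEC–PBMC co-culture; DMSO-referenced bidirectional fitting.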

[16] = target: human CYP1A1, CYP1A1 (gene 1543) (UniProt P04798); assay: NVS_ADME_hCYP1A1: NovaScreen (NVS) CYP450-related Enzyme Activity (ADME) Assay for human CYP1A1 (AID 2283100; active means hit-call score of the fitted dose curve at least 0.9, where 1 is the maximum)
Summary of the method: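 Cell-free fluorescence assay of recombinant human CYP1A1 activity with a specific substrate, read 1 h after dosing. Compounds were screened in duplicate at 10 uM, then hits tested in concentration-response up to 20 uM; acetonitrile served as baseline.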

[17] = target: human CYP2A6, CYP2A6 (gene 1548) (UniProt P11509); assay: NVS_ADME_hCYP2A6: NovaScreen (NVS) CYP450-related Enzyme Activity (ADME) Assay for human CYP2A6 (AID 2283099; active means hit-call score of the fitted dose curve at least 0.9, where 1 is the maximum)
Summary of the method: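 Cell-free fluorescence readout of recombinant human CYP2A6 expressed in insect cells, read 0.5 h after dosing; loss of signal versus acetonitrile negative control. Primary screen in duplicate at 10 uM; actives re-run in concentration-response up to 20 uM.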

Measured: AC50

Tumor necrosis factor (Homo sapiens), sequence (P01375 whole entry, looked up): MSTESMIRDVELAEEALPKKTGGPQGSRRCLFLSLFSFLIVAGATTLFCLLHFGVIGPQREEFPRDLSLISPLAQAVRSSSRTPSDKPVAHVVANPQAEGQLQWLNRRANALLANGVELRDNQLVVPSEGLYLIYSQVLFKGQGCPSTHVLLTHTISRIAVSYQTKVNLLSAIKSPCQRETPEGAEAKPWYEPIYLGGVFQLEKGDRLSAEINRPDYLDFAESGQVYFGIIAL
E-selectin (Homo sapiens), sequence (P16581 whole entry, looked up): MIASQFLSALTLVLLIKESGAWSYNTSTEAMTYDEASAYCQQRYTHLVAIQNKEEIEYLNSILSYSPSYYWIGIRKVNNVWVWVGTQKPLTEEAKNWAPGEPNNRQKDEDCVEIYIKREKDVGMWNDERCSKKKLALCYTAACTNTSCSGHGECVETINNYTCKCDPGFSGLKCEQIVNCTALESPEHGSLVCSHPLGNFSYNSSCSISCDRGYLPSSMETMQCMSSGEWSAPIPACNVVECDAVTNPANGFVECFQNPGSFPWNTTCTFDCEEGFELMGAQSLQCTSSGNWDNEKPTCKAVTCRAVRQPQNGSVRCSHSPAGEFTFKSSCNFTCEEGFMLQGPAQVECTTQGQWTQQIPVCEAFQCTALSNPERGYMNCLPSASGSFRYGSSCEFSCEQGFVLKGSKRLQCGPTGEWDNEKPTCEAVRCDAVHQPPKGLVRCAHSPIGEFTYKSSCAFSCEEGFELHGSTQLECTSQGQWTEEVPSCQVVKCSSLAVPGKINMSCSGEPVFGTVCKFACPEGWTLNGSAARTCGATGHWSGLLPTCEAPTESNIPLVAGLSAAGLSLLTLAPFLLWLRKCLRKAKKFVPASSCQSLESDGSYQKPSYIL
human CYP2A6, CYP2A6 (gene 1548), sequence (P11509 whole entry, looked up): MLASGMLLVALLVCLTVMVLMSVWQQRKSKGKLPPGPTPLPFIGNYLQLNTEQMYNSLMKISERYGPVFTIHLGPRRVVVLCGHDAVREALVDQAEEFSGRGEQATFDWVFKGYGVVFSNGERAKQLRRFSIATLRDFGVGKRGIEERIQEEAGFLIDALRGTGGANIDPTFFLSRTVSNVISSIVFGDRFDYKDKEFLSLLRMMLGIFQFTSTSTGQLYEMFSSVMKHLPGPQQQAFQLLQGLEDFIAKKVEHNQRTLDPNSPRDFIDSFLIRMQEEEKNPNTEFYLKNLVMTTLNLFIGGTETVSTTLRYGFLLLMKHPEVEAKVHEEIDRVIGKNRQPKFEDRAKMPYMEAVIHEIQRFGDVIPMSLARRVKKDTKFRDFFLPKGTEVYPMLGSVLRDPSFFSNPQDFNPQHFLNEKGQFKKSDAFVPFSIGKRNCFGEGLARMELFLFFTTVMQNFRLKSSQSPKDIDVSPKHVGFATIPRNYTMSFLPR
human CYP19A1, CYP19A1 (gene 1588), sequence (P11511 whole entry, looked up): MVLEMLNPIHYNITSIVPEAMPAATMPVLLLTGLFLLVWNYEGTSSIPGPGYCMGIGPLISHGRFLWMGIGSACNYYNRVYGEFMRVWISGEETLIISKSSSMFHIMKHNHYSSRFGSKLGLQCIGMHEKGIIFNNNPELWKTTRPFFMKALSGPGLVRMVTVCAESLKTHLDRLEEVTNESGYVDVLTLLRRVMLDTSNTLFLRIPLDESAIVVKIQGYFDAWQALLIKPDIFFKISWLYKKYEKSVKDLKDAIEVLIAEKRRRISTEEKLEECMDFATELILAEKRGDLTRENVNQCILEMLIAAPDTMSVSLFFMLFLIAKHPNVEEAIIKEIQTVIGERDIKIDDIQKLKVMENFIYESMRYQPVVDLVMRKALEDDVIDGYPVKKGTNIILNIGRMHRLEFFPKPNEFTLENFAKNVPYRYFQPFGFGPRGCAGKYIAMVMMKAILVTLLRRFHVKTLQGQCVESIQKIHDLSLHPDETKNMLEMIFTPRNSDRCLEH
human CYP1A1, CYP1A1 (gene 1543), sequence (P04798 whole entry, looked up): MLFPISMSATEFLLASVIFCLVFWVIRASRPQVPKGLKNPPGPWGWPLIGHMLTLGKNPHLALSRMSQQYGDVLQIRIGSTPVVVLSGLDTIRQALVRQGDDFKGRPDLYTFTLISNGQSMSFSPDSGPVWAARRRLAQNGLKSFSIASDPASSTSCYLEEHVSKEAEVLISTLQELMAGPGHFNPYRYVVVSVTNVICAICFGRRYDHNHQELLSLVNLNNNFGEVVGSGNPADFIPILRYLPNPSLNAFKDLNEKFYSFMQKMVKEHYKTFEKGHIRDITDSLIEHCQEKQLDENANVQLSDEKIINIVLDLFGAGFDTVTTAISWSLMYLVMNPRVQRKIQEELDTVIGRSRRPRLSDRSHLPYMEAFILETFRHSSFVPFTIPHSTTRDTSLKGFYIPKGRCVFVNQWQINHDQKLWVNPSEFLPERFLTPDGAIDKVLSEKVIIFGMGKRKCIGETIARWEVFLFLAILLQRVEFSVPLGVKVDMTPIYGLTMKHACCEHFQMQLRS

O=S(=O)(c1ccc(O)cc1)c1ccc(O)cc1
active: [1] 8.81 µM

CCOP(=S)(OCC)SCSCC
active: [16] 4.19 µM
not listed: [1] | [17]
inactive: all other assays above

CCOP(=S)(OCC)SCSc1ccc(Cl)cc1
inactive: [3] | [4] | [6] | [7] | [11] | [15]
active: [2] 5.31 µM | [5] 18.7 µM | [8] 13.2 µM | CD38, CD38 (gene 952) 20 µM | CD69, CD69 (gene 969) 20 µM | [9] 20 µM | [10] 20 µM | [12] 13 µM | [13] 20 µM | [14] 14.2 µM

ClC1=C(Cl)C2(Cl)C3C(Cl)C(Cl)CC3C1(Cl)C2(Cl)Cl (stereo not drawn)
inactive: [4]
active: [2] 26 µM | [3] 33.2 µM | [5] 27.9 µM | [6] 31.5 µM | [7] 32.7 µM | [8] 29.2 µM | CD38, CD38 (gene 952) 29.7 µM | [9] 33.6 µM | [10] 32.3 µM | [11] 34.4 µM | [12] 13.8 µM | [13] 34.7 µM | [14] 7.61 µM | [15] 31.1 µM

CCNc1nc(Cl)nc(NC(C)(C)C)n1
active: [7] 5.47 µM | CD38, CD38 (gene 952) 7.93 µM | [9] 6.26 µM
not listed: [1] | CD69, CD69 (gene 969) | [16] | [17]
inactive: all other assays above

Cc1ccc(N)cc1N
not listed: [1] | [16]
inactive: all other assays above

Nc1ccc2ccccc2c1
active: [10] 4.16 µM
not listed: [1] | [16]
inactive: all other assays above
